# An excerpt weighted towards active compounds, which were near 5.9% of everything screened.
# GLP-1R inv ag – acts as inverse agonist at human GLP-1 receptor; HEK293 GLP-1R CRE-luciferase, luminescence, 24 h; GLP-1R form is constitutively active; Potency, µM (highest dose often 38.3 µM), inactives show at the highest dose activity change, negative = inhibition, most hits filed as inhibitors; P43220; 1.6% of 410,000 active; also: % is scaled to controls: 0 for no effect and ±100 for the full control effect; nearly all actives have a fitted effect of over 55% in size
# Target sequence (P43220 whole entry, looked up): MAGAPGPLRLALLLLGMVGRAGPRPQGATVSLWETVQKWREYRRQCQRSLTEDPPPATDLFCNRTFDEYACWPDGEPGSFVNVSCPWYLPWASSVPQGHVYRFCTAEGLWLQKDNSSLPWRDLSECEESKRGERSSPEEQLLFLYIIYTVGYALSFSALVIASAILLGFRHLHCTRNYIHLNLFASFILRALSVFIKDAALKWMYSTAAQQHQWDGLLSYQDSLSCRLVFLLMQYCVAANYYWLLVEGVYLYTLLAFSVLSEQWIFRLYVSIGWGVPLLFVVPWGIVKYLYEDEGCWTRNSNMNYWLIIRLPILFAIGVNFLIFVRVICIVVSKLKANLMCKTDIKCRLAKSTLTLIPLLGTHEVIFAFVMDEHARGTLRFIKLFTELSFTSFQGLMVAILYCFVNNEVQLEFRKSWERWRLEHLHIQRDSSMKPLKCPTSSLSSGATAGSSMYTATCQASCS
#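 Luminescence readout: a drop in cAMP-driven luciferase signal flags inverse agonism at a constitutively active GLP-1R stably expressed in HEK293. Compound exposure lasted 24 hr at 37 deg C, 5% CO2.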
# GLP1R cytotox – cytotoxic in the GLP-1 receptor inverse agonist counter-screen; Potency, µM (doses to about 38.3 µM), without a hit: at the highest dose activity change, negative = inhibition, actives largely listed as inhibitors; AID 624418; 0.13% of 410,000 active; HEK293 cAMP-luciferase reporter cells, luminescence, 24 h;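 also: loss of luciferase light is scored as toxicity; % is scaled to controls: 0 for no effect and ±100 for the full control effect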
#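 Luminescence readout: signal drop marks cytotoxicity. Plated cells grew 12 h at 37 °C, 5% CO2, received 23 nL compound for 24 h, then got luciferase reagent, read after 12 min at RT.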
# GLP-1R agonist – activates the human GLP-1 receptor | HEK293 GLP-1R CRE-luciferase, luminescence, 4-6 h; cells express a hypersensitive GLP-1R form | 0.007% of 380,000 active | Potency, µM (highest dose often 45.6 µM), without a hit: at the highest dose activation, hits mostly activators | AID 624172; also: % of control where 0% means no effect
# RORgamma inh – inhibitors of mouse ROR gamma transcriptional activity; AID 2551; P51450; Drosophila S2 Gal4-RORgamma UAS-luciferase reporter, 20 h; 5.4% of 310,000 active; Potency, µM (doses to about 53.6 µM), for the others: at the highest dose activity change, negative = inhibition, actives largely listed as inhibitors; also: % is scaled to controls: 0 for no effect and ±100 for the full control effect; nearly all actives have a fitted effect of over 60% in size
#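 Schneider cells (Drosophila), stable Gal4 DBD–ROR gamma + UAS-luc; 1 hr cmpd preincubation; Cu2+ induction 700 uM final; 20 hr ambient; luminescence.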
# Gal4-VP16 FLuc – counter-screen for ROR gamma inhibitors: Gal4-VP16 reporter | Drosophila S2 Gal4-VP16 UAS-luciferase, luminescence, 20 h | Potency, µM (titrated, usually from 53.6 µM), inactives show at the top dose activity, negative = inhibition, actives largely listed as inhibitors | 3.5% of 310,000 active | AID 2546;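 also: Gal4-VP16 expression switched on by copper sulfate through the metallothionein promoter; % is scaled to controls: 0 for no effect and ±100 for the full control effect; nearly all actives have a fitted effect of over 50% in size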
# The depositor's hits bear a star; ? = inconclusive; / = no result given. Calls follow the shape of the dose curve; as a rule, active = well fitted curve in the direction sought with a large enough effect; inconclusive = small, poorly fitted or top-dose-only effect, or another doubt; inactive = no such curve, though single readings can be large; an effect the other way counts as inactive or inconclusive. Potency is read from the fitted curve at half-maximal effect.
SMILES,GLP-1R inv ag,GLP1R cytotox,GLP-1R agonist,RORgamma inh,Gal4-VP16 FLuc
O=C1N/C(=N\N=C\c2cccs2)SC1Cc1ccc(Cl)cc1Cl (stereo not given),-14.8%,-2.7%,-2.5%,0.355µM*,0.251µM*
CC(=O)Nc1ccc(NC(=S)Nc2ccc(Br)cc2)cc1,?,8.7%,7.7%,-22.2%,1.3%
O=C1CS/C(=N/N=C/c2ccncc2)N1,5.8%,-7.1%,2.0%,-8.9%,2.8%
C[C@]12C[C@H](O)CC(CO)(CO)C1[C@H](O)C[C@@]13CC4[C@@H](CC12)[C@@]4(C)C3 (stereo not given in full),/,/,/,-13.6%,-4.1%
NC(N)=N/N=C(\N=Nc1ccccc1)c1ccc(Cl)cc1,10µM*,?,-4.8%,/,/
O=S(=O)(c1ccc2c(c1)OCCO2)N1CCN(c2ncnc3sccc23)CC1,2.5%,-1.1%,?,?,11.2µM*
COc1ccc(OC)c(CCNC(=O)c2cnn(-c3ccccc3)c2C2CCN(C(=O)OC(C)(C)C)CC2)c1,?,-24.5%,/,/,/
CCCCN(CC)CCCNC(=O)Nc1sc2nc3n(c(=O)c2c1C)CCC(C)CC3 (stereo not given),10µM*,-4.6%,/,/,/
O=C(CCN1CCN(c2ccccc2)CC1)N/N=C/c1ccccc1O,?,-17.8%,1.3%,2µM*,6.31µM*
COc1ccc(-c2[nH]n(-c3ccc([N+](=O)[O-])cc3)c(=O)c2C=NCCN2CCNCC2)cc1,/,/,/,14.1µM*,?
CCOc1cc(NC(=S)Nc2cccc(OC)c2)c(OCC)cc1NC(=O)C(C)C,0.0%,11.2%,0.8%,8.91µM*,?
CCCC[C@@H]1C[C@H]1C(NC(=O)c1ccco1)c1ccccc1 (stereo not given in full),/,/,/,7.3%,12.8%
O=C(Nc1ccc(O)c(-c2nc3ccccc3o2)c1)C1(c2ccc(Br)cc2)CCCC1,8.5%,-3.8%,-10.2%,6.31µM*,5.62µM*
Cc1ccc2nc(N/N=C/c3ccccc3C#N)nc(-c3ccccc3)c2c1,?,-18.3%,0.4%,11.2µM*,?
Cc1cc(Nc2ccc(Cl)cc2)nc(NCc2ccccc2)n1,11.2µM*,?,?,?,?
O=C(CCC(=O)Nc1cc(C(F)(F)F)ccc1Cl)N/N=C\c1cc([N+](=O)[O-])ccc1O,?,?,0.4%,2.51µM*,8.91µM*
CCOC(=O)c1sc(N/N=C/c2cccc(C)c2)nc1C,50.5%,-11.1%,0.2%,7.94µM*,?
S=c1[nH]nc(-c2ccncc2)n1/N=C/c1cccc(Cl)c1,42.9%,-1.8%,2.6%,4.47µM*,-23.4%
CCCC[n+]1c(-c2ccc(Cl)cc2Cl)csc1Nc1ccccc1,?,5.8%,-1.4%,133.4%,?
Oc1csc(Cc2nc(-c3ccc(-c4ccccc4)cc3)cs2)n1,3.2%,-12.8%,-8.8%,?,-2.7%
Cc1ccnc(Sc2ccc([N+](=O)[O-])cc2[N+](=O)[O-])n1,?,-23.1%,-13.0%,12.6µM*,?
CN(C)c1ccc(-c2nc(-c3ccco3)no2)cc1[N+](=O)[O-],-0.1%,2.5%,/,/,/
CCCN(Cc1ccccc1)C(=S)Nc1ccc(OCC)cc1,?,1.9%,9.5%,10µM*,-22.2%
O=C(N/N=C/c1ccco1)c1ccc(OCc2ccccc2)cc1,-27.2%,12.0%,-19.3%,-11.8%,-18.7%
Cc1nc(C)c(-c2ccc(SCC(=O)Nc3ccccc3F)nn2)s1,38.2%,-7.5%,/,/,/
SMILES,GLP-1R inv ag,GLP1R cytotox,GLP-1R agonist,RORgamma inh,Gal4-VP16 FLuc
Cc1cccc(NC(=O)C2CCCN(S(=O)(=O)c3c(C)[nH]c(=O)[nH]c3=O)C2)c1C (stereo not given),-5.4%,2.9%,0.4%,/,/
O=C(CN1C(=O)COc2ccc(S(=O)(=O)N3CCCC3)cc21)N1CCN(c2ccc(Cl)cc2)CC1,-16.2%,-6.5%,1.6%,/,/
c1ccc(-c2nnc(CN3CCCc4ccccc43)o2)cc1,-30.0%,29.0%,13.7%,-32.2%,?
CCNc1nc(NC(C)C)nc(SCCOc2ccc(C)cc2)n1,7.94µM*,-1.4%,33.4%,-29.9%,?
Cc1ccc(/C=N/Nc2nc3ccccc3s2)o1,?,?,-1.4%,8.91µM*,10µM*
O=C(C1CC1)N1CCc2cc(Br)cc(S(=O)(=O)N3CCN(c4ccccn4)CC3)c21,-7.9%,-11.4%,-0.9%,1.5%,22.4µM*
CC(=O)N1CCCc2ccc(NC(=O)c3ccc(OC(C)C)cc3)cc21,29.1%,1.0%,/,/,/
